Bioassay records deposited in PubChem by National Center for Advancing Translational Sciences (NCATS).
LmPK inhibitor: blocks Leishmania mexicana pyruvate kinase activity; Q27686; purified LmPK, Kinase-Glo ATP luminescence, 1 h; Potency, µM (highest dose often 57.5 µM), for the others: at the top dose activity change, negative = inhibition, most hits filed as inhibitors; 290,000 tested, 0.37% active; AID 1721; further: potency means the concentration at half of the fitted maximal effect; on the % scale 0 is the no-effect control and ±100 the full control effect
Target sequence (Q27686 whole entry, looked up): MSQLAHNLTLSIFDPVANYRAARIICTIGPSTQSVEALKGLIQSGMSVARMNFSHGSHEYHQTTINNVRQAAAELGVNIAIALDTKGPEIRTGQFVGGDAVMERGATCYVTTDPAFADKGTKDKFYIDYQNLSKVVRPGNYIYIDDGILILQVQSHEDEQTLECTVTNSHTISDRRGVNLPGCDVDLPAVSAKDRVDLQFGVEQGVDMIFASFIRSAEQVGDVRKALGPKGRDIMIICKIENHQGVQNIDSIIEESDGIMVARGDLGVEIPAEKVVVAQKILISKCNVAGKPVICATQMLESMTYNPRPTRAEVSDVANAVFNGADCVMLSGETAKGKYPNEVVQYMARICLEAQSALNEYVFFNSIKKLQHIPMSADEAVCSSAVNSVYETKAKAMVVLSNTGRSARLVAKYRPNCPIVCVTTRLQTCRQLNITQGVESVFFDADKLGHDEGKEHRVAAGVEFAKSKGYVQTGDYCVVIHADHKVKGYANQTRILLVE
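Purified LmPK (0.1 nM) converted ADP (0.1 mM) to ATP with PEP (0.5 mM) in imidazole buffer pH 7.2 with KCl and MgCl2, 1 h at room temperature. ATP was read by Kinase-Glo luminescence; data normalized to uninhibited and no-enzyme controls.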
Tb PYK inh: inhibitors of Trypanosoma brucei pyruvate kinase; 410,000 tested, 0.12% active; TbPYK enzyme, Kinase-Glo Plus ATP luminescence, 45 min; Potency, µM (top dose mostly 76.8 µM), inactives show top-dose activity, negative = inhibition, hits mostly inhibitors; further: potency means the concentration at half of the fitted maximal effect; on the % scale 0 is the no-effect control and ±100 the full control effect; nearly all actives have a fitted effect of over 50% in size
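Luminescence from Kinase-Glo Plus, added after a 45-minute room-temperature reaction, served as the end-point read-out. The enzyme and substrate were preincubated with compound before ADP (130 uM final) initiated turnover. Concentration-effect curves came from normalized qHTS data.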
RE007 growth inh: less growth of the S. pombe RE007 Vpr strain; 360,000 tested, 0.21% active; Potency, µM (series often up to 92.2 µM), for inactives: at the highest dose activity change, negative = less growth, most hits filed as inhibitors; S. pombe RE007 Vpr strain, BacTiter-Glo ATP luminescence, 24 h; AID 651644; active means well fitted falling curve with a large enough effect; inconclusive means small, poorly fitted or top-dose-only effect; inactive means no such curve, though single readings can be large or run the other way; further: potency means the concentration at half of the fitted maximal effect; on the % scale 0 is the no-effect control and ±100 the full control effect; nearly all actives have a fitted effect of over 50% in size
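Fission yeast strain RE007, carrying one chromosomally integrated HIV-1 vpr copy, was seeded at OD 0.01 in PMG+AL medium with 23 nL pinned compound. After 24 h at 30 °C and 99% humidity, viability was read by BacTiter-Glo luminescence.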
Shiga toxin inh: Shiga toxin inhibition; Vero cells, Shiga toxin protein synthesis inhibition reporter; inhibition, % at 38.7 µM; 290,000 tested, 9.2% active; AID 2315; in the data active means inhibition mostly above about 28%, no sharp cut-off; inactive means mostly below about 43%; further: 0% is about no effect
Giardia FBPA inh: inhibitors of Giardia lamblia fructose-1,6-bisphosphate aldolase; A8B2U2; purified Giardia FBPA; Potency, µM (top dose mostly 59.6 µM), for the others: at the top dose activity, negative = inhibition, usual class: inhibitors; 290,000 tested, 0.71% active; AID 2451; further: potency means the concentration at half of the fitted maximal effect; on the % scale 0 is the no-effect control and ±100 the full control effect; nearly all actives have a fitted effect of over 55% in size
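40 nM FBPA preincubated 10 min at RT with compound (up to 57.5 uM final), then substrate plus GAPDH/TPI/NAD/arsenate coupling and diaphorase/resazurin added. Fluorescence read after 20 min at RT, 525/598 nm.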
CHX counter: counter-screen for Shiga toxin inhibitors: cycloheximide protein synthesis inhibition; cell reporter, cycloheximide protein synthesis inhibition counterscreen; max response, %; 300,000 tested, 12% active; AID 2314; in the data active means max response mostly above about 13%, no sharp cut-off; inactive means mostly below about 14%; further: read at 38.3 µM for the half of the compounds with a filed dose; 0% is about no effect
* = called active by the depositor; ? = inconclusive; . = no result given; + = active, no number; [ ] = another dose, or the depositor's remark. The full list was thinned out, with hits kept by preference. Unless noted, the call rests on the fitted dose curve; in most records, active means well fitted curve in the direction sought with a large enough effect; inconclusive means small, poorly fitted or top-dose-only effect, or another doubt; inactive means no such curve, though single readings can be large; an effect the other way counts as inactive or inconclusive.

SMILES	LmPK inhibitor	Tb PYK inh	RE007 growth inh	Shiga toxin inh	Giardia FBPA inh	CHX counter
CCOC(=O)c1cccc(NS(=O)(=O)c2c(C)nc3sc(C)cn3c2=O)c1	.	0%	.	.	.	.
COC(=O)CN1C(=O)CSc2ccc(S(=O)(=O)Nc3ccc(C(C)=O)cc3)cc21	.	-3%	.	.	.	.
C/C(=N\NC(=O)CCn1nnc2ccccc21)c1ccco1	-11%	-2%	-7%	35	0%	19*
Cc1ccc(NC(=O)c2c(C)oc3ncn(C)c(=O)c23)cc1F	.	-1%	.	.	.	.
CCOc1ccc(NC(=O)c2cc3c(n(-c4ccc(OC)cc4)c2=O)CC(C)(C)CC3=O)cc1	.	0%	.	.	.	.
COC(=O)C/C=C\[C@@H](C)[C@@H](/C=N\O[C@@H](C)CN1CCCc2nc(C)c(C)cc21)OC	.	.	.	.	-3%[12.9 µM]	.
O=C(Cc1ccc(F)cc1)NCCc1csc2nc(-c3ccccc3F)nn12	.	3%	.	.	.	.
CN(CCOCCOc1ccc2ccccc2c1)Cc1ccccc1	-10%	-4%	-23%	9	2%	8
CCN(CC)c1ccc(/C=C(\C#N)C(=O)NCc2ccccc2)cc1	5%	0%	-1%	-7	-1%	-2
Cc1ccc(C)c(CSC2=NC(C)(C)Nc3ccccc32)c1	.	1%	.	.	.	.
Cc1[nH]n(-c2ccccc2)c(=O)c1C(c1ccc([N+](=O)[O-])cc1)c1c(C)[nH]n(-c2ccccc2)c1=O	-6%	-25%	-4%	-6	-1%	3
CC(C)OC(=O)c1ccc(COC(=O)c2cccc(-c3nnc(-c4ccccc4)o3)c2)cc1	-4%	-9%	0%	32	0%	17*
Cc1ccc(N=C(NO)c2nonc2N)c(C)c1	0%	-2%	-10%	11	2%	8
Cc1ccc(Cl)cc1N1CCN(C(=O)c2cc(S(=O)(=O)N3CCC(C)CC3)cn2C)CC1	.	1%	.	.	.	.
CCOc1ccccc1CN(CCc1ccc2c(c1)OCO2)Cc1cc(OC)c(OC)cc1OC	.	2%	.	.	.	.
COc1ccc(-n2nc(C(=O)N3CCCCC3C)c3c4ccccc4n(C)c3c2=O)cc1Cl (stereo not drawn)	.	-1%	.	.	.	.
CCOc1ccccc1N1CCN(S(=O)(=O)c2cc(C)ccc2OC)CC1	0%	0%	22%	64*	-4%	51*
O=C(CN1CCOCC1)Nc1ccc2c(c1)OCCO2	-6%	25%	4%	50*	?	16*
COc1ccc(NC(=O)Cn2c(=O)n(-c3ccc(C)cc3)c(=O)c3c2c2cc(C)ccc2n3C)cc1	.	0%	.	.	.	.
CC(=O)c1ccc(NC(=O)c2cc(CC(C)C)on2)cc1	1%	2%	-4%	+	0%	18*
Cc1ccn2c(CC(C)(C)C)c(-c3ccc(F)cc3)nc2c1	.	-2%	-12%	.	.	.
O=C(Oc1ccc(/C=N/NC(=O)c2ccccn2)cc1)c1ccc(Br)cc1	.	-4%	3%	.	.	.
O=C(COC(=O)c1ccc(F)cc1F)NCCC1=CCCCC1	.	2%	33%	.	.	.
O=C1C=C[C@@H](O)[C@H]2[C@@H]3C(=O)N(C[C@@H]4CCCO4)C(=O)[C@@H]3CC[C@H]12	.	.	.	.	-1%[12.9 µM]	.
Cn1ncc([N+](=O)[O-])c1C(=O)Nc1ccc2c(c1)OCCO2	0%	-4%	-1%	54*	2%	33*
SMILES	LmPK inhibitor	Tb PYK inh	RE007 growth inh	Shiga toxin inh	Giardia FBPA inh	CHX counter
Cc1c(C(=O)N2CCN(S(C)(=O)=O)CC2)oc2ccccc12	3%	-2%	-8%	17	-4%	9.2*
Cc1cc(C(=O)CNCc2ccco2)c(C)n1-c1ccc(F)cc1	0%	9%	11%	74*	?	38*
O=C(OCc1ccc(Cl)cc1)c1ccccc1C(=O)c1ccccc1	-1%	4%	-2%	60	.	21*
CC(=O)c1c(C)[nH]c(C(=O)Nc2cc(C)ccc2C)c1C	5%	0%	0%	-14	-6%	-3
CCCCNC(=O)C1CCN(c2nc3ccccc3nc2C(F)(F)F)CC1	.	2%	.	.	.	.
O=C(Cc1ccccc1)NCC(=O)N1CCCCCC1	-3%	1%	-1%	23	0%	19*
O=C(Cc1cccc2ccccc12)Nc1nc2ccccc2[nH]1	0%	11%	5%	-39	2%	-2
C/C=C/c1ccc(OCCCN2C(=O)NC(C)(C)C2=O)c(OC)c1	3%	0%	-3%	27	1%	23*
CCC(=O)N1CCc2cc(S(=O)(=O)NCCC(=O)Nc3cc(C)ccc3OC)ccc21	.	-6%	.	.	.	.
N#C/C(=C\Nc1ccc2c(c1)OCCO2)c1nc(-c2ccccc2)cs1	3%	3%	0%	-7	5%	-3
COc1ccccc1N1CCN(C2=NS(=O)(=O)c3ccccc32)CC1	2%	-7%	12%	2	0%	12*
Cc1ccc(NC(=S)Nc2cccc3ccccc23)cc1F	3%	4%	-4%	81*	0%	42*
COC(=O)c1sc2cccc(F)c2c1S(=O)(=O)NCc1ccccc1Cl	.	-26%	.	.	.	.
CCCS(=O)(=O)Nc1cccc(-c2nc3cccnc3s2)c1	-1%	-3%	6%	57*	6%	28*
C(=N\Nc1ncnc2ccccc12)/c1ccccc1	-6%	-1%	-13%	71*	-12%	24*
CC(=O)Nc1ccccc1C(=O)C(=O)Nc1ccc(Cl)cc1	2%	-1%	-6%	75*	-4%	17*
COc1cccc(/C=N/n2c(C3CCCCC3)n[nH]c2=S)c1O	-19%	?	8%	-16	-8%	1
CC(C)COC(=O)n1ccc(C(=O)N2CCCCC2)n1	-10%	-1%	7%	22	7%	8
CC(=O)Nc1cccc(C(=O)/C=C/c2ccc(/C=C/C(=O)c3cccc(NC(C)=O)c3)cc2)c1	0%	.	.	45	8%	35*
COc1ccc2c(c1)CC/C(=C/c1ccncc1)C2=O	-19%	-9%	?	54	0%	32*
CCCOc1ccc(OCCSc2nnc(N)s2)cc1	-3%	-5%	11%	95*	0%	26*
CC(=O)CSc1nc2ccccc2o1	0%	0%	-2%	57*	-2%	27*
O=C(O)c1ccc(CSc2nnc(-c3ccco3)o2)cc1	10%	2%	1%	6	24%	-6
Cc1ccc(N=C2CCCN2Cc2ccccc2)c(C#N)c1	0%	-3%	6%	+	-6%	18*
Cc1cc(C)n(CCc2nc3c4ccccc4nc(N4CCN(c5ccccc5F)CC4)n3n2)n1	.	8%	.	.	.	.
Cc1cccc(Cl)c1NC(=O)N1CCCN(c2nc3ccc(Cl)cc3s2)CC1	11%	12%	-15%	44*	3%	25*
C=CCNc1nnc(SC2CC(=O)N(c3ccc(OCCC)cc3)C2=O)s1 (stereo not drawn)	10%	-19%	11µM*	16	-20%	-3
